Bioassay records deposited in PubChem by National Center for Advancing Translational Sciences (NCATS).
SNCA viab count – GF-AFC viability counterscreen for inhibitors of alpha-synuclein gene (SNCA) expression | Potency, µM (doses to about 57.1 µM), actives largely listed as cytotoxic | AID 1671193, 2021 | HEK-293-SNCA-luc viability, GF-AFC fluorescence, 24 h | hit rate 0.12% among 150,000; further: nearly all actives have a fitted effect of over 30% in size
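Cytotoxicity counterscreen: after 24 h compound treatment of genome-edited SNCA-luciferase HEK-293 cells, live-cell protease substrate GF-AFC read by fluorescence after 30 min; activity scaled between DMSO (0%) and medium-only (-100%), curves Hill-fitted.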
SNCA expr inh – Primary qHTS assay for inhibitors of alpha-synuclein gene (SNCA) expression; HEK-293 SNCA-luciferase knock-in, luminescence, 24 h; Potency, µM (titrated, usually from 57.2 µM), usual class: inhibitors; hit rate 0.17% among 140,000; AID 1671194, 2021; further: nearly all actives have a fitted effect of over 45% in size
IP6K1 inhibitor – Primary qHTS assay for small molecule inhibitors of Inositol hexaphosphate kinase 1 (IP6K1) | IP6K1 kinase, ADP-Glo luminescence, 2 h; active compounds read low | activity change, % (series mostly up to about 58 µM) | hit rate 0.81% among 140,000; in the data active means activity change below about -25%
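ADP-Glo luminescence measures ADP made by human IP6K1 during a 2 h RT reaction with ATP/IP6 (mix at 1.3 mM/130 uM); top library doses 57.5 and 19.1 uM final.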
KDM5B inhibitor – Primary screen for KDM5B Histone Demethylases FDH-coupled qHTS | hit rate 2.6% among 220,000 | Potency, µM (top dose mostly 57.7 µM), most hits filed as inhibitors | Lysine-specific demethylase 5B (Homo sapiens), Q9UGL1 | AID 1347165, 2019 | KDM5B demethylase, FDH-coupled NADH fluorescence (FDH is formaldehyde dehydrogenase); further: nearly all actives have a fitted effect of over 70% in size
Target sequence (Q9UGL1 whole entry, looked up): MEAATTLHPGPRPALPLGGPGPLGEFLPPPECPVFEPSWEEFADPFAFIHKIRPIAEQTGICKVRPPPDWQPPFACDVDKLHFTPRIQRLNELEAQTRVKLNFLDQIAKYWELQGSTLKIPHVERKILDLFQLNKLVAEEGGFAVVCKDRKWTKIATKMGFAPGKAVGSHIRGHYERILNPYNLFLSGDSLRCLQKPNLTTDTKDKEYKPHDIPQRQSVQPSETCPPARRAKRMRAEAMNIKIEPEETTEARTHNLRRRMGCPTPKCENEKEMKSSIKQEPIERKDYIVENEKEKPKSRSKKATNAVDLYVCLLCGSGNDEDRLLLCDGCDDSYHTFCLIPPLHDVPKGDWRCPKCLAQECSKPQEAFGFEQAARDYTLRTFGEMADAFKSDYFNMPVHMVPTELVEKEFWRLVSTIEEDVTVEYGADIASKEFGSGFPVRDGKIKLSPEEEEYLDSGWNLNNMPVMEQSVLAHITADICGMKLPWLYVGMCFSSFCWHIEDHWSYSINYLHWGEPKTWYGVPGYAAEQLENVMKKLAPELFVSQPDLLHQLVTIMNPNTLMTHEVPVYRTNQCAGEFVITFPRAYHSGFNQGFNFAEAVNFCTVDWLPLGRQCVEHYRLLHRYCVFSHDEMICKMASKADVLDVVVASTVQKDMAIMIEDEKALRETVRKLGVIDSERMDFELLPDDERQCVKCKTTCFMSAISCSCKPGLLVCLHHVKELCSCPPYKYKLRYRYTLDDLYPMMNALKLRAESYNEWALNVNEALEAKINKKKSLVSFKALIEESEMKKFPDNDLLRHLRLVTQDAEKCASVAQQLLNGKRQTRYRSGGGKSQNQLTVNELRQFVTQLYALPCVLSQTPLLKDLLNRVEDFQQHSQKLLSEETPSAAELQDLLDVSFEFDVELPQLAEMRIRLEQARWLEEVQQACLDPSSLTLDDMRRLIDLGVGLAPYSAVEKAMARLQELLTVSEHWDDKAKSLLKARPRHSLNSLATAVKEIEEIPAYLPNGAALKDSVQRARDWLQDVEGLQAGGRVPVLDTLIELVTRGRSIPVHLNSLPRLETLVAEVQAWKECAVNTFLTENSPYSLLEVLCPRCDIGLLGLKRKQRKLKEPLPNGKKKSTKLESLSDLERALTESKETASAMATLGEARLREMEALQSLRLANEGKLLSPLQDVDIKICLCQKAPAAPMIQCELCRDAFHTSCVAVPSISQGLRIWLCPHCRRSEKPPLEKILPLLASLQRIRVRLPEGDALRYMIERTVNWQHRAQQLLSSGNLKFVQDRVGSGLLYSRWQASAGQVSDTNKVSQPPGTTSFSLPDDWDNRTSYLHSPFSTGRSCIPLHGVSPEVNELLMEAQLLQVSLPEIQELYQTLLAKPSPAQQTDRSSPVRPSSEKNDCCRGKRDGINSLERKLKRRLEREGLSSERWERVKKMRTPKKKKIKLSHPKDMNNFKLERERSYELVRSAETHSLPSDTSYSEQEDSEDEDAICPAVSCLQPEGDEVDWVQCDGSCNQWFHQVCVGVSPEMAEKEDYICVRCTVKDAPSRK
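KDM5BΔAP (200 nM final) in 50 mM HEPES pH 7.5, 0.01% Tween-20 was preincubated 10 min at RT with compound over a concentration range. Substrate mix (H3K4me3 12.5 µM, α-KG 25 µM, Fe²⁺, ascorbate, NAD⁺, FDH) was added, and NADH fluorescence change over 30 min gave dose-response curves.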
Of the large screens only hits and unclear results are named; the others gave an inactive call; ! = not active in a repeat. Shown are actives, neighbours in structure and some others; about 3% of the full set was active somewhere. Unless noted, the call rests on the fitted dose curve; in most records, active means well fitted curve in the direction sought with a large enough effect; inconclusive means small, poorly fitted or top-dose-only effect, or another doubt; inactive means no such curve, though single readings can be large; an effect the other way counts as inactive or inconclusive.

Cn1ncc2c(C(=O)NCc3cccc(F)c3)cc(-c3ccccc3C(F)(F)F)nc21	none (no result: SNCA viab count, SNCA expr inh, KDM5B inhibitor)
CCOC(=O)[C@@H]1[C@@H](O)C(=O)N(C)C12CCN(C(=O)OC)CC2	none (no result: SNCA viab count, SNCA expr inh, KDM5B inhibitor)
Cn1cc(-c2nc(N3CCOCC3)cc3c2CN(c2ccccc2)C3=O)cn1	KDM5B inhibitor 20µM
CC(C)NC(=O)c1nc(-c2cccc(C(F)(F)F)c2)c2cnccn12	KDM5B inhibitor 32µM
Cc1ccccc1OCC(=O)N1CCc2c(nc3cc(-c4ccccc4Cl)[nH]n3c2=O)C1	none
COc1ccc(Nc2cc(-c3ccccc3OC)nc3c(C)noc23)cc1OC	KDM5B inhibitor inconclusive
COc1ccc(-c2cc3nc4c(c(=O)n3[nH]2)CN(C(=O)c2ccc(Cc3c(C)noc3C)o2)CC4)cc1	SNCA expr inh inconclusive, KDM5B inhibitor 28.2µM
O=C1CN(C(=O)c2cnc3ccccn3c2=O)CCN1Cc1ccc(F)cc1	KDM5B inhibitor 28.2µM
Cc1noc(C)c1[S+](=O)([O-])N1CCCN(c2ccc3nnc(-c4ccccc4)n3n2)CC1	none (no result: SNCA viab count, SNCA expr inh, KDM5B inhibitor)
Cc1cccc(CN2CCCC3(CCN(c4cc(C)c5ccccc5n4)C3)C2=O)c1 (stereo unspecified)	KDM5B inhibitor 28µM
Cn1ncc2c(C(=O)N3CCN(Cc4ccccc4)CC3)cc(-c3ccccc3)nc21	none (no result: KDM5B inhibitor)
COCCNC(=O)c1nc(-c2cccnc2)c2cnccn12	none
O=C(NCc1ccccc1F)c1ccc2nc(-c3ccccn3)oc2c1	none (no result: KDM5B inhibitor)
Cc1nn(-c2ccccc2)c2c1C(C1CC1)N(C1CN(C(=O)c3ccccn3)C1)C2=O (stereo unspecified)	none (no result: SNCA viab count, SNCA expr inh, KDM5B inhibitor)
CCn1cc2c3c(cccc31)CN(C(=O)Cc1ccccc1C)CC2	KDM5B inhibitor inconclusive
Cc1ccc(-c2ccc3nnc(CNC(=O)CNC(=O)c4ccccc4)n3n2)cc1	SNCA expr inh inconclusive, KDM5B inhibitor 31.6µM
COc1cccc(-c2ccc(C(=O)N3CCC(C(=O)NCC(F)(F)F)CC3)cc2)c1	none (no result: KDM5B inhibitor)
O=C1c2cc(N3CCOCC3)nc(-c3ccccc3Oc3ccccc3)c2CN1C1COC1	KDM5B inhibitor 28µM
O=C(NCc1nnc2cc(-c3nc(C4CC4)no3)ccn12)c1ccccc1F	KDM5B inhibitor 8.91µM
OC1(CNc2cc(C(F)(F)F)nc(N3CCCC3)n2)CCCNCC1 (stereo unspecified)	KDM5B inhibitor 25µM
Cc1cn2nc(C(=O)NCc3ccc(F)cc3)cc2c(N2CCSCC2)n1	KDM5B inhibitor inconclusive
COc1ccc(C2(C(=O)N[C@@H]3CN(c4ncccn4)C[C@H]3CN(C)C)CC2)cc1	KDM5B inhibitor 28.2µM
CCCCOc1ccc(-c2nc(C3CC(=O)N(c4ccc(OC)cc4)C3)no2)cc1 (stereo unspecified)	KDM5B inhibitor inconclusive
COc1ccc(C(=O)N[C@@H]2CN(Cc3cccnc3)C[C@H]2CN(C)C)c(OC)c1	KDM5B inhibitor inconclusive
CN(c1cc(=O)c2ccnc(-c3cncnc3)c2o1)C1CCOCC1	none
CC(C)NC[C@H]1O[C@@H](CO)[C@@H](O)[C@H]1N1CCN(c2ccccn2)CC1	KDM5B inhibitor 25.1µM
CCCc1noc(-c2cccn3c(CNC(=O)c4ccccc4Cl)nnc23)n1	SNCA expr inh inconclusive, KDM5B inhibitor 28µM
CSc1ccc(CNC(=O)c2cc3c(N(C)Cc4ccccc4)nc(C)cn3n2)cc1	KDM5B inhibitor 25µM
COc1cccc(-c2cc(C(=O)NCc3ccccn3)c3cnn(C)c3n2)c1	none (no result: SNCA viab count, SNCA expr inh, KDM5B inhibitor)
COc1ccc(-c2cccc(C(=O)N3CCC(NC(=O)c4ccc(C)cc4)CC3)c2)nn1	none (no result: SNCA viab count, SNCA expr inh, KDM5B inhibitor)
COc1ccc(NC(=O)N2CCc3nc4cc(-c5ccccc5)[nH]n4c(=O)c3C2)c(C)c1	KDM5B inhibitor 10µM
Cc1ccc(-c2ccc3nnc(CNC(=O)c4ccc(F)cc4)n3n2)cc1	KDM5B inhibitor 25µM
CCCc1noc(-c2cccn3c(CNC(=O)c4ccc(F)cc4Cl)nnc23)n1	SNCA expr inh inconclusive, KDM5B inhibitor 14µM
Cc1ccc(-c2ccccc2CN2CCC(C(=O)N3CCN(Cc4ccccc4)CC3)CC2)cc1Cl	none (no result: KDM5B inhibitor)
Cc1c(-c2ccccc2F)[nH]c2ccc(CNC(=O)CC3CCC(=O)N3)cc12 (stereo unspecified)	KDM5B inhibitor 32µM
N#Cc1ccccc1-c1cc2c(ccn2Cc2ccncc2)c(N2CCOCC2)n1	KDM5B inhibitor inconclusive
CN(C)C(=O)c1cccnc1OC1CCNCC1	KDM5B inhibitor inconclusive
Cc1ccc(CNC(=O)c2ccc(-c3ccc(N4CCCCC4)nc3)cc2)o1	KDM5B inhibitor 20µM
Cc1cc(=O)oc2cc(OCC(=O)NC3CCCc4c3[nH]c3ccccc43)ccc12 (stereo unspecified)	SNCA viab count inconclusive, SNCA expr inh inconclusive, KDM5B inhibitor 15.8µM
Cc1ccnc(NS(=O)(=O)c2ccc(NC(=O)Nc3ccc(S(=O)(=O)Nc4nccc(C)n4)cc3)cc2)n1	SNCA viab count inconclusive, SNCA expr inh 0.857µM (no result: KDM5B inhibitor)
O=C1Nc2ccccc2CC12CCN(Cc1ccc(Cl)cc1)CC2	KDM5B inhibitor inconclusive
COc1ccc(NC(=O)N2CCc3c(nc4cc(-c5ccccc5)[nH]n4c3=O)C2)c(C)c1	KDM5B inhibitor 20µM
Cc1ccc(-c2ccc3nnc(CNC(=O)c4cccc(C(F)(F)F)c4)n3n2)cc1	SNCA expr inh inconclusive, KDM5B inhibitor 32µM
Cn1cc2c3c(cccc31)CN(C(=O)Cc1ccccc1F)CC2	SNCA viab count inconclusive, SNCA expr inh inconclusive, KDM5B inhibitor 28µM
CSc1ccc(-c2cccc(C(=O)NCC(=O)N3CCN(c4ncccn4)CC3)c2)cc1	none (no result: KDM5B inhibitor)
O=C1COc2ccc(-c3ccncc3)nc2CN1Cc1ccc(C(F)(F)F)cc1	SNCA expr inh inconclusive, KDM5B inhibitor 40µM
O=C(CCNc1c(-c2ccc(F)cc2)nc2cnccn12)N1CCCCC1	KDM5B inhibitor 22µM
O=C(C1CCN(C(=O)N2CC3CC(C2)[C@H]2CCCC(=O)N2C3)CC1)N1CCN(c2ccccn2)CC1 (stereo partly specified)	KDM5B inhibitor 25µM
CC1(COCC2CC2)COc2ccc(C(=O)Nc3cccc([S+](C)(=O)[O-])c3)cc2N1 (stereo unspecified)	KDM5B inhibitor inconclusive
CC(C)NC(=O)c1ccc(-c2nnc3ccc(NC(=O)C4CCC4)cn23)cc1	KDM5B inhibitor 25µM
COc1cc(C)c(Sc2cnc(NC(=O)c3ccc(CNC(C)C(C)C)cc3)s2)cc1C(=O)N1CCN(C(C)=O)CC1 (stereo unspecified)	SNCA viab count 27µM!, SNCA expr inh inconclusive (no result: KDM5B inhibitor)
O=C(C1CCCCN1Cc1ccc(-c2cccs2)cc1)N1CCN(Cc2ccccc2)CC1 (stereo unspecified)	SNCA expr inh inconclusive (no result: KDM5B inhibitor)
O=C(NCc1ccccc1)c1ccccc1OC1CN(Cc2cccc(F)c2F)C1	SNCA viab count inconclusive (no result: KDM5B inhibitor)
N#CC1CCN(C(=O)C2CCN(c3nccc(Nc4ccccc4F)n3)CC2)CC1	SNCA viab count inconclusive, SNCA expr inh inconclusive (no result: KDM5B inhibitor)
Cn1cnnc1CC1CCN(C(=O)CCc2ccccc2)CC1	SNCA expr inh inconclusive (no result: KDM5B inhibitor)
